KB-V1 MDR tox: kills drug-selected multidrug resistant KB-V1 cells; KB-V1 MDR cells viability, CellTiter-Glo, 72 h; Potency, µM (top dose mostly 46.1 µM), hits mostly cytotoxic; 3.4% of 400,000 active; AID 1347076; note: % is set by controls: 0 for no effect and ±100 for the full control effect; nearly all actives have a fitted effect of over 60% in size
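Readout: CellTiter-Glo luminescence, 10 min after addition. Cells: KB-V1 MDR subline, 72 h at 37 degrees C with compound. Analysis: corrected, normalized data fitted to concentration-effect curves.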
HT1080-NT tox: kills 2HG-producing HT-1080-NT fibrosarcoma cells | 1.6% of 360,000 active | HT-1080-NT fibrosarcoma viability, CellTiter-Glo ATP luminescence, 48 h | Potency, µM (highest dose often 46.1 µM), for the others: at the highest dose activity, negative = less viability, usual class: cytotoxic;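 note: NT is the 2HG producing partner of a matched IDH1 knockdown line; 0% = DMSO-treated cells and -100% = media-only wells without cells; nearly all actives have a fitted effect of over 55% in size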
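HT-1080-NT; 750 cells/well; 5% FBS RPMI; 48 h compound, 37 degrees C; CellTiter-Glo luminescence; curve fitting and curve-class assignment.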
MCF10A rerep: DNA re-replication induction in MCF 10a cells | MCF 10A DNA re-replication, Hoechst nuclear intensity, 48 h | 2.9% of 350,000 active | Potency, µM (doses to about 46.1 µM), for the others: at the top dose activity, positive = re-replication, actives largely listed as activators | AID 624296; note: % of control where 0% means no effect; nearly all actives have a fitted effect of over 50% in size
SW480 rereplic: inducers of DNA re-replication in SW480 colon cancer cells; Potency, µM (highest dose often 46.1 µM), without a hit: at the top dose re-replication activation, most hits filed as activators; SW480 DNA re-replication, Hoechst DNA content imaging, 48 h; 1.8% of 340,000 active; AID 624297; note: % of control where 0% means no effect; nearly all actives have a fitted effect of over 55% in size
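First, 250 cells per well were seeded. Next, compound or vehicle (23 nL) was pinned in, plates sat 48 hr at 37 C. Finally Hoechst was added for 40 min before fluorescence scanning.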
KB-3-1 tox: kills parental KB-3-1 adenocarcinoma cells | KB-3-1 viability, CellTiter-Glo ATP luminescence, 72 h | Potency, µM (top dose mostly 46.1 µM), usual class: cytotoxic | AID 1347075 | 1.4% of 400,000 active; note: % is set by controls: 0 for no effect and ±100 for the full control effect; nearly all actives have a fitted effect of over 60% in size
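KB-3-1 cells, DMEM (no phenol red) + 10% FBS; compound by pin transfer, 72 h, 37 °C. Readout: CellTiter-Glo luminescence after 10 min. Data normalized, curve-fitted.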
HT1080 IDH1KD tx: HT-1080 IDH1 knockdown cell toxicity (counter line). 2% of 360,000 active. HT-1080 IDH1 knockdown viability, ATP luminescence, 48 h. Potency, µM (top dose mostly 46.1 µM), inactives show at the highest dose activity, negative = toxicity, hits mostly cytotoxic;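 note: 0% = DMSO wells and -100% = cell-free medium wells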
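% activity derives from luminescence (CellTiter-Glo), normalised to DMSO and no-cell wells. HT-1080-IDH1KD cells, 750/well, had 48 h compound exposure at 37 °C.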
An asterisk follows results filed as active; i = inactive; ? = inconclusive; nt = not tested or not shown; [ ] = dose if it differs, or a comment. Most compounds without a hit are left out; they make up all but 7.9% or so of the library. Calls come from the whole dose curve; as a rule, active = well fitted curve in the direction sought with a large enough effect; inconclusive = small, poorly fitted or top-dose-only effect, or another doubt; inactive = no such curve, though single readings can be large; an effect the other way counts as inactive or inconclusive. Potency is the fitted concentration of half-maximal effect.

SMILES	KB-V1 MDR tox	HT1080-NT tox	MCF10A rerep	SW480 rereplic	KB-3-1 tox	HT1080 IDH1KD tx
Cc1ccc(CSCCNC(=O)C2CCN(S(=O)(=O)Cc3ccccc3)CC2)cc1	i	nt	nt	nt	i	nt
O=C(N/N=C/C(Br)=C/c1ccccc1)c1cnccn1	i	?	16µM*	3.3µM*	i	?
COc1ccc(C(=O)NCc2cc(C)nc3ccccc23)cc1	i	?	?	?	18µM*	?
Cc1cc(NC(=O)c2ccccc2F)n(-c2nc3ccccc3[nH]2)n1	15µM*	?	?	5%	?	-18%
Cc1cc(Nc2ccccc2)nc(NCc2ccccc2)n1	10µM*	?	16µM*	?	21µM*	23µM*
Cn1c(NCC(O)c2ccccc2)nc2c1c(=O)n(Cc1ccc(Cl)c(Cl)c1)c(=O)n2C (stereo not given)	i	21µM*	?	?	?	18µM*
CCC(C)(C)NC(=O)Cn1c(=O)ccc2cc(S(=O)(=O)N3CCC(C)CC3)ccc21	i	nt	nt	nt	i	nt
CCOc1ccc(CNc2ccc3c(c2)ncn3C(C)(C)C)cc1	i	-1%	-1%	4%	i	-4%
COC(=O)c1ccccc1NC(=O)c1nc(S(=O)(=O)Cc2ccccc2)ncc1Cl	i	0%	?	-4%	i	-10%
CCc1ccccc1NC(=O)CSc1nc2n[nH]c(C)c2c(=N)n1-c1cccc(OC)c1	8.2µM*	-29%	?	18%	i	?
Cc1ccc2c(c1)C1CN(C)CCC1N2Sc1ccccc1[N+](=O)[O-] (stereo not given)	i	16µM*	?	?	i	?
CCOC(=O)N1CCN(S(=O)(=O)c2ccc(C(=O)NNc3nc4c(C)cccc4s3)cc2)CC1	i	?	?	?	?	?
CC(C)CCn1c(=O)c2cccnc2n(CC(=O)Nc2ccccc2)c1=O	i	nt	nt	nt	i	nt
COc1ccc(-c2ccc3ncnc(NCc4cccs4)c3c2)cc1	i	nt	nt	nt	?	nt
COc1ccc(NC(=O)/C(Cl)=C(/Cl)S(=O)Cc2ccc(Cl)cc2)cn1 (stereo not given)	5.8µM*	1.3µM*	?	?	7.3µM*	0.92µM*
O=C(CCCc1nc(-c2ccc(Cl)cc2)no1)NC1CCCCC1	12µM*	8%	16%	-1%	?	12%
CSc1ccc(OC2(C)CCN(Cc3cc4ccccc4o3)C2)cc1 (stereo not given)	i	1%	nt	nt	i	3%
Cc1cccc(CCNC(=O)C2CCC(CNS(=O)(=O)c3ccccc3)CC2)c1 (stereo not given)	i	nt	nt	nt	i	nt
COCCCNC(=O)c1ccc(Cn2c(=O)c3ccccc3n(Cc3c(C)cc(C)cc3C)c2=O)cc1	i	nt	nt	nt	i	nt
CC(=O)c1ccc(NC(=O)c2cc3sccc3n2Cc2ccc(Cl)cc2)cc1	i	nt	nt	nt	i	nt
CCc1nnc(NC(=O)c2nc(S(=O)(=O)Cc3cccc(C)c3)ncc2Cl)s1	?	23µM*	?	5.8µM*	21µM*	10µM*
O=C(/C=C/c1ccc2c(c1)OCO2)NCCS(=O)(=O)N1CCN(c2ccc(F)cc2)CC1	?	-30%	17%	-9%	?	?
O=C(C[n+]1cc(-c2ccccc2)n2c1CCC2)N1c2ccccc2Sc2ccccc21	i	1%	?	4%	6.5µM*	-23%
Cc1[nH]nc2nc(SCC(=O)NCCC3=CCCCC3)n(-c3ccc(Br)cc3)c(=N)c12	i	21µM*	-2%	21%	?	?
Nc1nc2nc(-c3cccs3)cc(C(F)(F)F)n2n1	i	13%	21µM*	?	i	15%
SMILES	KB-V1 MDR tox	HT1080-NT tox	MCF10A rerep	SW480 rereplic	KB-3-1 tox	HT1080 IDH1KD tx
COc1ccccc1C1CC(=O)Nc2cc(C)c(C)cc21 (stereo not given)	9.2µM*	?	15%	21µM*	16µM*	6.5µM*
COC(=O)c1ccccc1NC(=O)COC(=O)c1ccc(C)c(NC(=O)c2ccco2)c1	3.7µM*	-1%	25%	?	i	3%
COC(=O)c1cc(OC)c(OC)cc1NC(=O)c1ccco1	?	-12%	3%	10%	i	-11%
Cn1nnnc1Sc1ncnc2scc(-c3ccc(C#N)cc3)c12	?	nt	?	2%	?	nt
COC(=O)[C@@]12C[C@@H](CC(=O)NCc3ccccc3)C(=O)N(Cc3ccc4c(c3)OCO4)C1=CCC(C)(C)C2	21µM*	?	nt	nt	?	?
CCOC(=O)c1ccc(-c2ccc3ncnc(NCc4cccs4)c3c2)o1	i	nt	nt	nt	?	nt
CCOc1ccc(NC(=O)CCC(=O)NNC(=O)Nc2cccc(Cl)c2)cc1	?	-4%	0.18µM*	?	i	1%
COc1ccc(Cn2ccc3nc(C)c(C(=O)NCc4ccc(F)cc4)cc3c2=O)cc1	i	nt	nt	nt	?	nt
COc1ccc(-n2cnnc2SCC(=O)NC2CC2)cc1	i	-1%	nt	nt	i	5%
Cc1cccc(NC(=O)c2cc(=O)c3ccccc3o2)n1	i	-1%	91%[0.0737 µM]	2.9µM*	i	8%
CC(C)CCNC(=O)C1CCN(C(=O)c2cc3sccc3n2Cc2ccc(Cl)cc2)CC1	i	nt	nt	nt	i	nt
Cc1ccc(CNC(=O)CCc2c(C)nc3c4c(C)cc(C)nc4nn3c2C)cc1	i	nt	nt	nt	i	nt
CCCCn1c(NCc2ccccc2NS(=O)(=O)c2ccc(C)cc2)nc2ccccc21	?	-5%	20%	6%	i	-5%
CCOC(=O)c1noc2ncnc(N3CCN(c4cccc(C(F)(F)F)c4)CC3)c12	i	nt	nt	nt	i	nt
C=CCn1c(SCC(=O)Nc2cc(C)c(Cl)cc2OC)nnc1-c1ccco1	2.3µM*	?	18%	-12%	i	?
CCOC(=O)C(C)Nc1ncnc2onc(C)c12 (stereo not given)	i	nt	nt	nt	i	nt
COc1cccc(CNC(=O)COC(=O)c2cc([N+](=O)[O-])ccc2N2CCCC2)c1	7.3µM*	-3%	2%	-9%	i	-7%
CCOC(=O)CN1C(=O)/C(=C/c2c(F)cccc2Cl)Oc2ccccc21	i	-21%	21µM*	?	?	?
CCC(CNc1cc(OC)cc2cccnc12)NC1CCCCC1 (stereo not given)	i	-7%	?	248%	i	-2%

Source: PubChem
